Laboratory results taken from PMC5540273 (PLoS ONE, 2017).
“And” between values parts separate entries of the source, which are not always exact repeats. Identical values can stand only once. Like-named read-outs stand apart in the source and are kept apart here.

Tests used:
[1] = system: RIPK1; settings: concentration: 1 μM, replicates: in singlicate, n = 1
[2] = system: RIPK2; settings: concentration: 1 μM, replicates: in singlicate, n = 1
[3] = system: RIPK4; settings: concentration: 1 μM, replicates: in singlicate, n = 1
[4] = system: RIPK5; settings: concentration: 1 μM, replicates: in singlicate, n = 1
[5] = system: ROCK1; settings: concentration: 1 μM, replicates: in singlicate, n = 1
[6] = system: ROCK2; settings: concentration: 1 μM, replicates: in singlicate, n = 1
[7] = system: ROS1; settings: concentration: 1 μM, replicates: in singlicate, n = 1
[8] = system: RPS6KA4(Kin.Dom.1-N-terminal); settings: concentration: 1 μM, replicates: in singlicate, n = 1
[9] = system: RPS6KA4(Kin.Dom.2-C-terminal); settings: concentration: 1 μM, replicates: in singlicate, n = 1
[10] = system: RPS6KA5(Kin.Dom.1-N-terminal); settings: concentration: 1 μM, replicates: in singlicate; n = 1
[11] = system: RPS6KA5(Kin.Dom.2-C-terminal); settings: concentration: 1 μM, replicates: in singlicate, n = 1
[12] = system: T1, RSK1(Kin.Dom.1-N-terminal); settings: concentration: 1 μM, replicates: in singlicate, n = 1
T1 construct: gene RPS6KA1

[13] = system: T2, RSK1(Kin.Dom.2-C-terminal); settings: concentration: 1 μM, replicates: in singlicate, n = 1
T2 construct: gene RPS6KA1

[14] = system: T3, RSK2(Kin.Dom.1-N-terminal); settings: concentration: 1 μM, replicates: in singlicate; n = 1
T3 construct: gene RPS6KA3

[15] = system: T4, RSK2(Kin.Dom.2-C-terminal); settings: concentration: 1 μM, replicates: in singlicate, n = 1
T4 construct: gene RPS6KA3

[16] = system: T5, RSK3(Kin.Dom.1-N-terminal); settings: concentration: 1 μM, replicates: in singlicate, n = 1
T5 construct: gene RPS6KA2

[17] = system: T6, RSK3(Kin.Dom.2-C-terminal); settings: concentration: 1 μM, replicates: in singlicate; n = 1
T6 construct: gene RPS6KA2

[18] = system: T7, RSK4(Kin.Dom.1-N-terminal); settings: concentration: 1 μM, replicates: in singlicate, n = 1
T7 construct: gene RPS6KA6

[19] = system: T8, RSK4(Kin.Dom.2-C-terminal); settings: concentration: 1 μM, replicates: in singlicate, n = 1
T8 construct: gene RPS6KA6

[20] = system: S6K1; settings: concentration: 1 μM, replicates: in singlicate; n = 1
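Note: KINOMEscan kinase panel screen.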

Structure (SMILES): O=c1cc(N2CCOCC2)nc2n(Cc3cccc(Cl)c3)ccn12 [GSK2296823]
- %Inh [1]: 0%
- %Inh [2]: 0%
- %Inh [3]: 19%
- %Inh [4]: 0%
- %Inh [5]: 0%
- %Inh [6]: 0%
- %Inh [7]: 0%
- %Inh [8]: 6%
- %Inh [9]: 0%
- %Inh [10]: 10%
- %Inh [11]: 7%
- %Inh [12]: 10%
- %Inh [13]: 0%
- %Inh [14]: 21%
- %Inh [15]: 27%
- %Inh [16]: 0%
- %Inh [17]: 0%
- %Inh [18]: 0%
- %Inh [19]: 19%
- %Inh [20]: 0%

Structure (SMILES): Fc1ccc(-c2ncn(CCCNCc3ccccc3)c2-c2ccncc2)cc1
- %Inh [1]: 9%
- %Inh [2]: 0%
- %Inh [3]: 29%
- %Inh [4]: 26%
- %Inh [5]: 27%
- %Inh [6]: 32%
- %Inh [7]: 0%
- %Inh [8]: 0%
- %Inh [9]: 32%
- %Inh [10]: 0%
- %Inh [11]: 7%
- %Inh [12]: 0%
- %Inh [13]: 22%
- %Inh [14]: 0%
- %Inh [15]: 22%
- %Inh [16]: 16%
- %Inh [17]: 21%
- %Inh [18]: 0%
- %Inh [19]: 31%
- %Inh [20]: 19%

Structure (SMILES): COc1ccc(-c2nc3n(c2-c2ccncc2)CCC3)cc1 [SKF-104493]
- %Inh ([1]; 1 µM): 0% and 20%
- %Inh ([2]; 1 µM): 40% and 46%
- %Inh ([3]; 1 µM): 9% and 12%
- %Inh ([4]; 1 µM): 19% and 0%
- %Inh ([5]; 1 µM): 21% and 5%
- %Inh ([6]; 1 µM): 29% and 0%
- %Inh ([7]; 1 µM): 10% and 28%
- %Inh ([8]; 1 µM): 7% and 0%
- %Inh ([9]; 1 µM): 2% and 0%
- %Inh [10]: 0%
- %Inh ([11]; 1 µM): 10% and 0%
- %Inh ([12]; 1 µM): 0% and 4%
- %Inh ([13]; 1 µM): 93.1% and 37%
- %Inh [14]: 0%
- %Inh ([15]; 1 µM): 12% and 5%
- %Inh ([16]; 1 µM): 1% and 0%
- %Inh [17]: 0%
- %Inh ([18]; 1 µM): 68% and 0%
- %Inh ([19]; 1 µM): 59% and 63%
- %Inh [20]: 0%

Structure (SMILES): Cc1cccc(-c2nc(Nc3ccc4[nH]nnc4c3)c3ccccc3n2)n1 [GW867587]
- %Inh [1]: 0%
- %Inh [2]: 0%
- %Inh [3]: 0%
- %Inh [4]: 0%
- %Inh [5]: 49%
- %Inh [6]: 0%
- %Inh [7]: 0%
- %Inh [8]: 0%
- %Inh [9]: 0%
- %Inh [10]: 0%
- %Inh [11]: 0%
- %Inh [12]: 0%
- %Inh [13]: 16%
- %Inh [14]: 12%
- %Inh [15]: 0%
- %Inh [16]: 0%
- %Inh [17]: 12%
- %Inh [18]: 0%
- %Inh [19]: 0%
- %Inh [20]: 0%
